Measurements as given in PubChem BioAssay (EPA / NIEHS).
Results filed as inconclusive are left out. Some compounds were tested as several samples or in several runs, with calls that do not always agree. Active and inactive are the calls of the source. How the source made its calls, unless noted: active means hit-call score of the fitted dose curve at least 0.9, where 1 is the maximum; inactive means score below 0.9.

How the values were obtained:
[1] = CCTE_Shafer_MEA_dev_burst_rate: CCTE's Neural Network Formation Assay for Burst Rate, Shafer Lab (AID 2284042)
Method in brief: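 Cells plated, treated day 0; recorded DIV 5, 7, 9, 12; fed and re-treated DIV 5, 9. Endpoint: bursts per recording time, active-electrode well mean, trapezoidal AUC, fitted in decreasing direction against DMSO baseline.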

[2] = CCTE_Shafer_MEA_dev_per_burst_interspike_interval: CCTE's Neural Network Formation Assay for Burst Interspike Interval, Shafer Lab (AID 2284044);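 further: mean spike spacing inside bursts as AUC over recordings on days 5 7 9 12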
Method in brief: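 Neurons from rat cortex plated onto PEI-coated MEA wells with laminin […] at 1.5 x 10^5 cells/well, then treated from day 0. Media and compound fully replaced on DIV 5 and 9. Extracellular spontaneous firing recorded four times; interspike interval per burst summarised as AUC.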

[3] = CCTE_Shafer_MEA_dev_burst_duration_mean: CCTE's Neural Network Formation Assay for Mean Burst Duration, Shafer Lab (AID 2284045)
Method in brief: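 Primary rat cortical neurons on PEI-coated 16-electrode MEA wells, exposed from plating through day 12 with compound renewed at DIV 5 and 9; spontaneous activity recorded days 5, 7, 9, 12. Well-mean burst duration collapsed as trapezoidal AUC, fitted for loss versus DMSO.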

[4] = CCTE_Shafer_MEA_dev_inter_network_spike_interval_mean: CCTE's Neural Network Formation Assay for Mean Inter-network Spike Interval, Shafer Lab (AID 2284047);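 on AC50: potency for a decrease in mean inter-network spike interval below DMSO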
Method in brief: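 Rat cortical cultures, 1.5 x 10^5 cells/well on 48-well MEA plates; continuous exposure days 0–12, medium and compound refreshed DIV 5, 9. Mean time between consecutive network-spike peaks; AUC across DIV 5/7/9/12; DMSO baseline, negative fitting direction.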

[5] = CCTE_Shafer_MEA_dev_network_spike_number: CCTE's Neural Network Formation Assay for Number of Network Spikes, Shafer Lab (AID 2284048);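 further: synchronized bursts across electrodes counted on days 5 7 9 12 and integrated as AUC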
Method in brief: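 Primary rat cortical neurons were seeded at 1.5 x 10^5 cells/well on PEI-coated 16-electrode MEA wells with laminin, exposed from plating day 0, compound renewed at DIV 5 and 9. Network spikes were recorded on days 5, 7, 9, 12 and summarized as trapezoidal AUC versus DMSO.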

[6] = CCTE_Shafer_MEA_dev_spike_duration_mean: CCTE's Neural Network Formation Assay for Mean Spike Duration, Shafer Lab (AID 2284051);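 further: mean network spike duration pooled as area under curve over DIV 5 to 12 recordings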
Method in brief: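 Readout is the average length of network spikes, clustered firing across electrodes, summed over DIV 5, 7, 9 and 12 as area under the curve. Neurons from rat cortex developed networks on MEA plates under continuous 12-day exposure.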

[7] = CCTE_Shafer_MEA_dev_network_spike_duration_std: CCTE's Neural Network Formation Assay for Standard Deviation of Network Spike Duration, Shafer Lab (AID 2284052);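 further: area under curve of spike duration SD across recording days 5 to 12; hits are decreases in network spike duration SD versus DMSO vehicle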
Method in brief: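 Read-out is the trapezoidal area-under-the-curve across recordings made on days 5, 7, 9 and 12, fitted in the negative direction against DMSO baseline. Neurons were primary rat cortical cells treated from day 0, with treatment renewed at each feed.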

[8] = CCTE_Shafer_MEA_dev_per_network_spike_spike_number_mean: CCTE's Neural Network Formation Assay for Mean Number of Spikes in a Network Spike, Shafer Lab (AID 2284053);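 on AC50: fitted as decrease in spikes per network spike relative to DMSO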
Method in brief: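 Continuous twelve-day exposure of developing rat cortical networks grown over 16 microelectrodes per well; spontaneous firing is captured at four time points, and the per-network-spike spike number is integrated over development by trapezoidal AUC.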

[9] = CCTE_Shafer_MEA_dev_per_network_spike_spike_percent: CCTE's Neural Network Formation Assay for Percent of Spikes in a Network Spike, Shafer Lab (AID 2284054)
Method in brief: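 Primary rat cortical neurons on 16-electrode MEA wells (PEI-coated, laminin at plating), exposed from day 0 with renewal at DIV 5 and 9; spikes within 0.05 s of network-spike peaks over total spikes, AUC across days 5, 7, 9, 12.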

[10] = CCTE_Shafer_MEA_dev_LDH: CCTE's Lactate Dehydrogenase Assay for Cytotoxicity in the Neural Network Formation Assay, Shafer Lab (AID 2284068; active means hit-call score of the fitted dose curve at least 0.9, where 1 is the maximum;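 further: exposure for twelve days from plating with re-dosing on DIV 5 and 9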)
Method in brief: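 Cytotoxicity companion to network-formation recordings: rat cortical neurons received compound over 12 days of development, re-dosed at DIV 5 and 9 feeds. Viability was inferred from LDH enzyme activity relative to DMSO.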

[11] = CCTE_Shafer_MEA_dev_AB: CCTE's Alamar Blue Assay for Cytotoxicity in the Neural Network Formation Assay, Shafer Lab (AID 2284083; active means hit-call score of the fitted dose curve at least 0.9, where 1 is the maximum;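 further: twelve days of exposure from plating with re-dosing on DIV 5 and 9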)
Method in brief: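 Fluorescent resazurin reduction serves as the viability read-out, with DMSO as negative control and baseline. Cells were primary rat cortical neurons grown on MEA plates and dosed from day 0 to day 12, treatment renewed on DIV 5 and 9.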

[12] = CCTE_Shafer_MEA_dev_mutual_information_norm: CCTE's Neural Network Formation Assay for Mutual Information Normalization, Shafer Lab (AID 2284091)
Method in brief: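 Rat cortical cultures, 48-well MEA, continuous exposure DIV 0–12 with full media/compound change DIV 5 and 9. Readout: inter-electrode mutual information, AxIS adaptive spike detection; AUC across DIV 5/7/9/12 recordings; DMSO baseline, negative fitting direction.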

[13] = molecular target: Estrogen receptor (Homo sapiens) (UniProt P03372); test: CCTE_Deisenroth_AIME_384WELL_LUC_Shift: CCTE's 384-well Estrogen Receptor Transactivation Assay with AIME metabolic competence data shift (ERTA luciferase; difference in metabolism positive and negative), Deisenroth Lab (AID 2284041);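 further: shift is response with S9 minus without S9 so positive means metabolism raised ER signal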
Chain of Estrogen receptor (Homo sapiens) (P03372 whole entry, looked up): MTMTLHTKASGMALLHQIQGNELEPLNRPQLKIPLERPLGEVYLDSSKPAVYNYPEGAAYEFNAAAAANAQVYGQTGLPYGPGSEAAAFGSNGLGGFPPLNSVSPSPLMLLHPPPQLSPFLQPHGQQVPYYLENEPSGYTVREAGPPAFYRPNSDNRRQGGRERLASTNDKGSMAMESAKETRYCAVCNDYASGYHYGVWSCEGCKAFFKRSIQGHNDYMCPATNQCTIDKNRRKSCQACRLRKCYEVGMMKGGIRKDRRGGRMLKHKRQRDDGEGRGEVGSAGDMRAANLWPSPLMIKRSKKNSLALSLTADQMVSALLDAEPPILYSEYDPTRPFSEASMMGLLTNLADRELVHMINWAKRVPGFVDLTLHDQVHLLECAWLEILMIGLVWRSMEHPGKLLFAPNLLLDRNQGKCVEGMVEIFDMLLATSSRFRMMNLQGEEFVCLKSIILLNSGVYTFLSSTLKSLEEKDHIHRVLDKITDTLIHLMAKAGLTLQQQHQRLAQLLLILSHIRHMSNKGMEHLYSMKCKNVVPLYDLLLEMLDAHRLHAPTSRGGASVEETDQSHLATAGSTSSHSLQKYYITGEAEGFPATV
Method in brief: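 Here, parent compounds undergo 2 h phase I metabolism by PB/BNF-induced rat S9 before 24 h transactivation in VM7Luc4E2 cells; the curve models S9-positive minus S9-negative response over a 10-point series.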

[14] = CCTE_Shafer_MEA_acute_LDH: CCTE's Lactate Dehydrogenase Assay for Cytotoxicity in the Neural Acute Assay, Shafer Lab (AID 2284086; active means hit-call score of the fitted dose curve at least 0.9, where 1 is the maximum;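 further: active means LDH release rises above DMSO vehicle level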)
Method in brief: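 Medium from rat cortical neuron MEA cultures sampled right after the 40 min compound-exposure recording; released LDH measured by absorbance at 490 nm. Analyzed as signal gain relative to DMSO.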

[15] = CCTE_Shafer_MEA_dev_bursting_electrodes_number: CCTE's Neural Network Formation Assay for Number of Bursting Electrodes, Shafer Lab (AID 2284043; active means hit-call score of the fitted dose curve at least 0.9, where 1 is the maximum;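 on AC50: potency is for loss of bursting electrodes relative to DMSO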)
Method in brief: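 Primary rat cortical neurons were cultured on PEI-coated 48-well MEA plates (16 electrodes/well) and exposed from plating through day 12, with compound renewed at feeds on DIV 5 and 9. Electrodes bursting ≥1 per 2 min were counted on DIV 5, 7, 9, 12; trapezoidal AUC taken.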

[16] = UKN5_HCS_SBAD2_cell_viability: Viability Assessment in the University of Konstanz (UKN) Leist Lab Neurite Outgrowth Assay in human iPSC-derived immature Dorsal Root Ganglia Neurons (UKN5) (AID 2284056)
Method in brief: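 iPSC-derived immature peripheral neurons (SBAD2) seeded on Matrigel with CHIR99021, SU5402 and DAPT, dosed 1 h later for 24 h. Viability from Hoechst H-33342 and calcein-AM live staining, high-content imaging; bidirectional fit versus DMSO.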

[17] = UKN5_HCS_SBAD2_neurite_outgrowth: University of Konstanz (UKN) Leist Lab Neurite Outgrowth Assay in human iPSC-derived immature Dorsal Root Ganglia Neurons (UKN5) (AID 2284070); details: actives raise or lower the signal
Method in brief: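 SBAD2 iPSC-derived immature peripheral neurons on Matrigel, 100.000 cells/cm2, medium with CHIR99021 (1.5 uM), SU5402 (5 uM), DAPT (5 uM); compound added 1 h post-seeding for 24 h. Calcein-AM neurite area by high-content imaging; Hoechst H-33342 viability; bidirectional fit vs DMSO.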

[18] = CCTE_Shafer_MEA_acute_AB: CCTE's Alamar Blue Assay for Cytotoxicity in the Neural Acute Assay, Shafer Lab (AID 2284069; active means hit-call score of the fitted dose curve at least 0.9, where 1 is the maximum;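 further: active compounds lower the viability signal compared with DMSO wells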)
Method in brief: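 Metabolic activity in chemically exposed rat cortical neurons (MEA cultures, day 13/15 post-plating) measured via CellTiter Blue resazurin reduction, 544/590 nm fluorescence; fitted relative to DMSO, with signal loss indicating reduced viability.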

DIO2 (gene 1734) = test: CCTE_GLTED_hDIO2: CCTE's human Deiodinase 2 (DIO2) Inhibition Assay, Great Lakes Toxicology and Ecology Division (GLTED) Lab (AID 2284050; active means hit-call score of the fitted dose curve at least 0.9, where 1 is the maximum)
Method in brief: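 Cell-free human DIO2 incubated 3 h with chemical; liberated iodide quantified by Sandell-Kolthoff absorbance. Triplicate plates; loss of signal fitted vs DMSO.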

DIO3 (gene 1735) = test: CCTE_GLTED_hDIO3: CCTE's human Deiodinase 3 (DIO3) Inhibition Assay, Great Lakes Toxicology and Ecology Division (GLTED) Lab (AID 2284055; active means hit-call score of the fitted dose curve at least 0.9, where 1 is the maximum;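 further: potency is for inhibition seen as loss of released iodide signal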)
Method in brief: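 Human DIO3 from an adenovirus expression system is incubated 3 h with test chemical. Released iodide is quantified by Sandell-Kolthoff absorbance, in triplicate plates. Loss of signal is fitted relative to DMSO.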

Measured: AC50

OC(Cn1cncn1)(Cn1cncn1)c1ccc(F)cc1F
active: [4] 3.83 µM
not listed: [13] | [14] | [15] | [16] | [17] | [18] | DIO2 (gene 1734) | DIO3 (gene 1735)
inactive: all other assays above

CCCCC(CC)C(=O)OCCOCCOCCOC(=O)C(CC)CCCC (configuration not stated)
inactive: [13] | [14]

NC(=O)N1c2ccccc2C=Cc2ccccc21
not listed: [11] | [13] | [14] | [18] | DIO2 (gene 1734) | DIO3 (gene 1735)
inactive: all other assays above

CCCCCCCC/C=C\CCCCCCCC(=O)OC[C@@H](O)[C@H]1OC[C@H](O)[C@H]1O
inactive: [18]

Cn1cc[nH]c1=S
active: [10] 0.0466 µM
not listed: [13] | [14] | [16] | [17] | [18] | DIO2 (gene 1734) | DIO3 (gene 1735)
inactive: all other assays above

NNC(=O)c1ccncc1
active: [15] 0.595 µM
not listed: [10] | [13] | [14] | [16] | [17] | [18] | DIO2 (gene 1734) | DIO3 (gene 1735)
inactive: all other assays above

OCCC(F)(F)C(F)(F)C(F)(F)C(F)(F)F
inactive: [1] | [2] | [3] | [4] | [5] | [6] | [7] | [8] | [9] | [12]

O=S(=O)(O)c1ccc(N=Nc2c(O)ccc3cc(S(=O)(=O)O)ccc23)cc1
inactive: [18] | [14]

Cn1c(=O)c2[nH]cnc2n(C)c1=O
inactive: [18] | [14]

O=C(Cl)C(F)(F)C(F)(F)C(F)(F)C(=O)Cl
not listed: [10] | [13] | [14] | [16] | [17] | [18] | DIO2 (gene 1734) | DIO3 (gene 1735)
inactive: all other assays above

COCc1nnc(-c2ccc[n+]([O-])c2)n1-c1c(Cl)c(Cl)cc2[nH]c(=O)c(=O)[nH]c12
inactive: [18] | [14]

OC(O)(C(F)C(O)(O)C(F)(F)F)C(F)(F)F
not listed: [13] | [14] | [16] | [17] | [18] | DIO2 (gene 1734) | DIO3 (gene 1735)
inactive: all other assays above

c1ccc2cc3ccccc3cc2c1
inactive: [1] | [15] | [2] | [3] | [4] | [5] | [6] | [7] | [8] | [9] | [10] | [14] | [12]
active: [9] 0.218 µM

OC(CCl)CCl
inactive: [18] | [14]

CCCC(CCC)C(=O)O
active: [8] 576 µM | [9] 488 µM | [16] 5000 µM | [17] 5000 µM
not listed: [4] | [13] | [14] | [18] | DIO2 (gene 1734) | DIO3 (gene 1735)
inactive: all other assays above

FC(F)(F)COC(OCC(F)(F)F)OCC(F)(F)F
not listed: [11] | [13] | [14] | [16] | [17] | [18] | DIO2 (gene 1734) | DIO3 (gene 1735)
inactive: all other assays above

FC(F)(F)C(F)(F)C(F)(F)C(F)(F)C(F)(F)C(F)(F)I
inactive: [1] | [15] | [2] | [3] | [4] | [5] | [6] | [7] | [8] | [9] | [12]

COc1cc(C(C)C)c2c(c1)S(=O)(=O)N(COc1cc(=O)n3cccc(OCCN4CCCCC4)c3n1)C2=O
active: DIO2 (gene 1734) 11.7 µM | DIO3 (gene 1735) 4.67 µM
inactive: [18]

Cc1ncc([C@@H](CCCCCCc2ccc3c(n2)NCCC3)CC(=O)O)cn1
inactive: [18]
